HT1080NT lethal: kills 2HG-producing HT-1080-NT fibrosarcoma cells | HT-1080-NT fibrosarcoma viability, CellTiter-Glo ATP luminescence, 48 h | Potency, µM (highest dose often 46.1 µM), for the others: top-dose activity, negative = less viability, most hits filed as cytotoxic | 360,000 tested, 1.6% active;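 note: NT is the 2HG producing partner of a matched IDH1 knockdown line; potency is the fitted concentration of half-maximal effect; 0% = DMSO-treated cells and -100% = media-only wells without cells; nearly all actives have a fitted effect of over 55% in size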
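Toxicity toward the 2HG-producing NT line was scored as %Activity, normalised to DMSO and no-cell wells, from CellTiter-Glo luminescence after 48 hours' treatment.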
12-LOX inh: blocks human arachidonate 12S-lipoxygenase; P18054; purified 12hLO, xylenol orange hydroperoxide absorbance; Potency, µM (highest dose often 108 µM), inactives show at the highest dose activity change, negative = inhibition, most hits filed as inhibitors; 580,000 tested, 1.1% active; AID 1671190; note: potency is the fitted concentration of half-maximal effect
Target sequence (P18054 whole entry, looked up): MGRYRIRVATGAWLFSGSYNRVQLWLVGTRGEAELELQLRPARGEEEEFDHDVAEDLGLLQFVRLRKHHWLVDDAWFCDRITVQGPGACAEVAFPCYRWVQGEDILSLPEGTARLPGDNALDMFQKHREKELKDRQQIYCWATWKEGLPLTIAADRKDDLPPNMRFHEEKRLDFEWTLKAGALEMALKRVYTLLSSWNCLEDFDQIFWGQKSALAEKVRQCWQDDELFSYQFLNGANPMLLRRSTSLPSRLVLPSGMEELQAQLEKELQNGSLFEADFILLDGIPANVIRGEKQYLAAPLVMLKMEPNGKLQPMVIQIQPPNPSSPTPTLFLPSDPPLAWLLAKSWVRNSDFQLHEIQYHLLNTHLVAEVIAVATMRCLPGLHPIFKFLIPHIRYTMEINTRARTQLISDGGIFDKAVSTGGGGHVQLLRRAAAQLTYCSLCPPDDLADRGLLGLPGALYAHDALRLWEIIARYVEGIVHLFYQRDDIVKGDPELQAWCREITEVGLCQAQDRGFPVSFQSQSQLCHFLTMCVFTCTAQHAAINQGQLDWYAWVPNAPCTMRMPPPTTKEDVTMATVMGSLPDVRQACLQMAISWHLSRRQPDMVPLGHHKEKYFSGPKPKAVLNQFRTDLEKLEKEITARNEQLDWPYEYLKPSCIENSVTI
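Hydroperoxide product was detected by ferrous iron/xylenol orange as the 573 to 405 nm absorbance ratio. Arachidonic acid at 40 uM (final) was turned over for 30 min at room temperature by 150 nM human 12hLO, pH 7.0 Hepes buffer, after 15 min compound preincubation.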
IL-1B inflam inh: inflammasome signaling inhibition, IL-1 beta readout | AID 743279 | THP-1 LPS/ATP IL-1B secretion, AlphaLISA, 16 h; hits give low values | activity change, % at 57.5 µM | 360,000 tested, 4.7% active; in the data active = activity change below about -50%; inconclusive = mostly about -30% to -49%
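THP-1 cells pretreated 1 hr with compounds (up to 57.5 uM final), then stimulated with LPS (250 ng/mL final) plus ATP (1.25 mM final); secreted IL-1B measured by AlphaLISA after 16 hr, decreased signal indicating inhibition.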
TDP1 cell noCPT: qHTS for Inhibitors of human tyrosyl-DNA phosphodiesterase 1 (TDP1): qHTS in cells in absence of CPT | AID 686978, 2013 | DT40 Tdp1-/- hTDP1 cells, no CPT, ATP luminescence, 48 h | 420,000 tested, 15% active | Potency, µM (titrated, usually from 46.2 µM), for the others: at the highest dose activity change, negative = growth inhibition, actives largely listed as inhibitors; note: potency is the fitted concentration of half-maximal effect; nearly all actives have a fitted effect of over 55% in size
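A cellular qHTS used chicken DT40 cells lacking endogenous Tdp1 but carrying stably transfected human TDP1. Compounds were applied without camptothecin, and cell growth kinetics were judged by ATP-dependent luminescence after ≥48 hr.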
DT40 TDP1 CPT: DT40-hTDP1 cell growth loss with CPT; chicken DT40 Tdp1-/-;hTDP1 cells + 20 nM CPT, ATP luminescence, 48 h; Potency, µM (series often up to 46.2 µM), inactives show at the top dose activity change, negative = growth inhibition, hits mostly inhibitors; 420,000 tested, 12% active; note: potency is the fitted concentration of half-maximal effect; nearly all actives have a fitted effect of over 55% in size
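Chicken DT40 Tdp1-/- cells stably complemented with human TDP1 were seeded at 400 cells/well in medium containing 20 nM camptothecin, exposed to pin-transferred compounds, and grown at 37 °C for at least 48 hr. Viability was read as ATP luminescence.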
HT1080 IDH1KD tx: HT-1080 IDH1 knockdown cell toxicity (counter line); HT-1080 IDH1 knockdown viability, ATP luminescence, 48 h; Potency, µM (doses to about 46.1 µM), for the others: at the highest dose activity, negative = toxicity, hits mostly cytotoxic; 360,000 tested, 2% active; AID 686971;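 note: potency is the fitted concentration of half-maximal effect; 0% = DMSO wells and -100% = cell-free medium wells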
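Knockdown cells (IDH1KD HT-1080) received compounds 2 h after plating at 750 cells/well and were kept 48 h at 37 °C in 5% FBS RPMI. A CellTiter-Glo luminescence read gave % activity for curve fitting.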
Numbers without * were called inactive; ? = inconclusive; / = no result given; [ ] = dose if it differs, or a comment. Only a selection was taken, and hits are over-represented in it overall. Unless noted, calls come from the whole dose curve; as a rule, active = well fitted curve in the direction sought with a large enough effect; inconclusive = small, poorly fitted or top-dose-only effect, or another doubt; inactive = no such curve, though single readings can be large; an effect the other way counts as inactive or inconclusive. Unless noted, % is set by controls: 0 for no effect and ±100 for the full control effect.

SMILES	HT1080NT lethal	12-LOX inh	IL-1B inflam inh	TDP1 cell noCPT	DT40 TDP1 CPT	HT1080 IDH1KD tx
CCc1cc(/C(Cc2ccc3ccccc3n2)=N\O)c(O)cc1O	-10%	7%	-101*	?	?	-8%
Cc1ccc2nc(N3C(=O)C(O)=C(C(=O)c4ccc(C)o4)C3c3ccc(O)cc3)sc2c1 (stereo unspecified)	-17%	28µM*	3	20%	2%	2%
CNC(=O)COC(=O)c1cc(-c2ccco2)nc2ccccc12	0%	?	17	?	15µM*	-6%
Cc1cc(-c2cc3c(cn2)CN(Cc2ccccc2F)CCN3)ccn1	/	-5%[176 µM]	/	/	/	/
Cc1cc(C)cc(Oc2c(C(F)(F)F)oc3cc(OCc4ccccc4)ccc3c2=O)c1	/	-21%	/	/	/	/
CCN(CC)c1nc2ccccc2nc1C(=O)Nc1ccccc1Cl	/	3%	/	/	/	/
O=C(CCN1C(=O)C2CC=CCC2C1=O)Nc1nc(-c2ccc(F)c(F)c2)cs1 (stereo unspecified)	-9%	5%	-1	-19%	13µM*	-8%
Cc1noc(C)c1CCCNC(=O)c1ccc(NC[C@H]2C[C@H]3C=C[C@H]2C32CC2)nc1	/	46%	/	/	/	/
CCC(Oc1ccc(F)cc1)C(=O)Nc1nc2c(s1)CCCC2 (stereo unspecified)	/	?	/	16µM*	?	/
CCC(=O)Nc1ccc(C(=O)OCc2ccc(Cl)c(Cl)c2)cc1	-4%	-2%	-2	-26%	7%	-3%
Cc1cc(C)cc(NC(=S)NCc2cccs2)c1	-9%	?	0	?	15µM*	-1%
Cc1c(CC(=O)NCCc2ccc(Cl)cc2)c(=O)oc2c(C)c3occ(C(C)(C)C)c3cc12	/	?	/	21µM*	?	/
CCNC(=S)N/N=C(\C)c1cccc(OC)c1	-1%	?	5	11%	2%	0%
CCc1nc2c(OCCOc3ccc(F)cc3)cccn2c1N(C)C(=O)C(C)C	1%	0%	-8	16µM*	?	2%
CC(C)c1noc(-c2cn(C3CCCN(C(=O)c4ccc5c(c4)OCO5)C3)nn2)n1 (stereo unspecified)	/	1%	/	/	/	/
COc1ccc(CN(C(=O)Cc2cccs2)C(C(=O)NC2CCCC2)c2ccncc2)cc1 (stereo unspecified)	1%	?	-4	?	?	-24%
O=C(NCCCc1ccccc1)c1cccc([N+](=O)[O-])c1	2%	-7%	-3	-26%	-25%	6%
COc1ccc(Cl)cc1Nc1nc(C)nc2c1oc1ccccc12	20%	?	19	-22%	?	13%
COc1ccccc1Nc1nn2c(=O)c3ccc(C(=O)N4CCCCC4)cc3nc2s1	0%	-24%	-20	16µM*	13µM*	9%
CCc1nc(SCc2ccc(C(=O)OC)o2)c2c(=O)n(C)c(=O)n(C)c2n1	-7%	31%	22	9.2µM*	15µM*	6%
CCn1nccc1C(=O)N1CCCC(c2nnnn2C)C1 (stereo unspecified)	/	2%	/	/	/	/
O=C(NCC1CN(Cc2ccccc2)CCO1)C1CCCCC1 (stereo unspecified)	/	-3%	/	/	/	/
Cc1cc(NC(=O)C(C)C)cc(-c2nc3ncccc3o2)c1O	/	-8%	/	13µM*	?	/
COc1ccccc1CC(=O)NC(c1cccs1)C1CCCC1 (stereo unspecified)	/	21%	/	/	/	/
CC(=O)c1ccc(NC(=O)c2sc(-n3nc(C)c(Cc4ccccc4)c3C)nc2C)cc1	/	-19%	/	16µM*	23µM*	/
SMILES	HT1080NT lethal	12-LOX inh	IL-1B inflam inh	TDP1 cell noCPT	DT40 TDP1 CPT	HT1080 IDH1KD tx
CC(NC(=O)CSc1nnc(-c2cccnc2)n1-c1ccccc1)c1ccc2c(c1)OCCO2 (stereo unspecified)	/	-2%	/	/	/	/
CN(C(=O)CSc1cn(CC(=O)N2CCCCCC2)c2ccccc12)c1ccccc1	/	-11%	/	18µM*	?	/
CCCCCn1c(NC)nc2c1c(=O)[nH]c(=O)n2C	/	0%	/	/	/	/
CCOc1ccc(C(C)=O)cc1CN(C)CC(=O)Nc1ccc(Cl)c(Cl)c1	/	-7%	/	/	/	/
CC1(c2ccccc2)CCCN(C(=O)c2cnc(-c3cccnc3)nc2)C1 (stereo unspecified)	/	-6%	/	/	/	/
Cc1cccc(Nc2nc(N)nc(CCl)n2)c1	3.7µM*	38%	-106*	21µM*	13µM*	?
COc1ccc(Cl)cc1NC(=O)C1CSC(c2ccncc2)=N1 (stereo unspecified)	-9%	40%	-3	?	21µM*	-6%
O=C(NCCn1ccc2ccccc21)c1cccc([N+](=O)[O-])c1	0%	?	0	23µM*	29µM*	4%
CN(C)CC[C@H](CSc1ccccc1)Nc1ccc(S(=O)(=O)NC(=O)c2ccc(N3CCN(Cc4ccccc4-c4ccc(Cl)cc4)CC3)cc2)cc1[N+](=O)[O-]	/	-1%[57.4 µM]	/	/	/	/
CN(CC1CCCO1)S(=O)(=O)c1ccc(C(=O)Nc2nc(-c3ccccn3)cs2)cc1 (stereo unspecified)	?	/	140	1.8µM*	1.5µM*	?
CCCC1=[N+](CC(=O)c2ccc(C)cc2)CCn2cccc21	-5%	-24%	-2	18µM*	?	-16%
COC(=O)c1ccc(Oc2coc3cc(OC)ccc3c2=O)cc1	/	-16%	/	/	/	/
CCn1c(CN2CCC(C)CC2)nc2cc(NC(=O)COc3ccc(Cl)c(C)c3)ccc21	/	-7%	/	5.2µM*	6.5µM*	/
NS(=O)(=O)c1cccc(NC(=O)c2cc(-c3cccs3)nc3ccccc23)c1	-18%	?	-18	15µM*	21µM*	0%

Screens as filed in PubChem.
